Pf apPOL inh = Pf-apPOL DNA polymerase inhibition | Recombinant Pf-apPOL, molecular beacon fluorescence, 1.5 h | inhibition, % at 10 µM | hit rate 0.25% among 210,000 | AID 1794808
mHTT CaM bind = disrupts binding of mutant huntingtin to calmodulin | AlphaScreen His-mHTT/GST-CaM binding, luminescence | inhibition, % at 15 µM | hit rate 3.6% among 190,000 | AID 1671202;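 note: 0% = both proteins with DMSO and 100% = one protein alone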
Target sequence (P42858 whole entry, looked up, stated change not applied): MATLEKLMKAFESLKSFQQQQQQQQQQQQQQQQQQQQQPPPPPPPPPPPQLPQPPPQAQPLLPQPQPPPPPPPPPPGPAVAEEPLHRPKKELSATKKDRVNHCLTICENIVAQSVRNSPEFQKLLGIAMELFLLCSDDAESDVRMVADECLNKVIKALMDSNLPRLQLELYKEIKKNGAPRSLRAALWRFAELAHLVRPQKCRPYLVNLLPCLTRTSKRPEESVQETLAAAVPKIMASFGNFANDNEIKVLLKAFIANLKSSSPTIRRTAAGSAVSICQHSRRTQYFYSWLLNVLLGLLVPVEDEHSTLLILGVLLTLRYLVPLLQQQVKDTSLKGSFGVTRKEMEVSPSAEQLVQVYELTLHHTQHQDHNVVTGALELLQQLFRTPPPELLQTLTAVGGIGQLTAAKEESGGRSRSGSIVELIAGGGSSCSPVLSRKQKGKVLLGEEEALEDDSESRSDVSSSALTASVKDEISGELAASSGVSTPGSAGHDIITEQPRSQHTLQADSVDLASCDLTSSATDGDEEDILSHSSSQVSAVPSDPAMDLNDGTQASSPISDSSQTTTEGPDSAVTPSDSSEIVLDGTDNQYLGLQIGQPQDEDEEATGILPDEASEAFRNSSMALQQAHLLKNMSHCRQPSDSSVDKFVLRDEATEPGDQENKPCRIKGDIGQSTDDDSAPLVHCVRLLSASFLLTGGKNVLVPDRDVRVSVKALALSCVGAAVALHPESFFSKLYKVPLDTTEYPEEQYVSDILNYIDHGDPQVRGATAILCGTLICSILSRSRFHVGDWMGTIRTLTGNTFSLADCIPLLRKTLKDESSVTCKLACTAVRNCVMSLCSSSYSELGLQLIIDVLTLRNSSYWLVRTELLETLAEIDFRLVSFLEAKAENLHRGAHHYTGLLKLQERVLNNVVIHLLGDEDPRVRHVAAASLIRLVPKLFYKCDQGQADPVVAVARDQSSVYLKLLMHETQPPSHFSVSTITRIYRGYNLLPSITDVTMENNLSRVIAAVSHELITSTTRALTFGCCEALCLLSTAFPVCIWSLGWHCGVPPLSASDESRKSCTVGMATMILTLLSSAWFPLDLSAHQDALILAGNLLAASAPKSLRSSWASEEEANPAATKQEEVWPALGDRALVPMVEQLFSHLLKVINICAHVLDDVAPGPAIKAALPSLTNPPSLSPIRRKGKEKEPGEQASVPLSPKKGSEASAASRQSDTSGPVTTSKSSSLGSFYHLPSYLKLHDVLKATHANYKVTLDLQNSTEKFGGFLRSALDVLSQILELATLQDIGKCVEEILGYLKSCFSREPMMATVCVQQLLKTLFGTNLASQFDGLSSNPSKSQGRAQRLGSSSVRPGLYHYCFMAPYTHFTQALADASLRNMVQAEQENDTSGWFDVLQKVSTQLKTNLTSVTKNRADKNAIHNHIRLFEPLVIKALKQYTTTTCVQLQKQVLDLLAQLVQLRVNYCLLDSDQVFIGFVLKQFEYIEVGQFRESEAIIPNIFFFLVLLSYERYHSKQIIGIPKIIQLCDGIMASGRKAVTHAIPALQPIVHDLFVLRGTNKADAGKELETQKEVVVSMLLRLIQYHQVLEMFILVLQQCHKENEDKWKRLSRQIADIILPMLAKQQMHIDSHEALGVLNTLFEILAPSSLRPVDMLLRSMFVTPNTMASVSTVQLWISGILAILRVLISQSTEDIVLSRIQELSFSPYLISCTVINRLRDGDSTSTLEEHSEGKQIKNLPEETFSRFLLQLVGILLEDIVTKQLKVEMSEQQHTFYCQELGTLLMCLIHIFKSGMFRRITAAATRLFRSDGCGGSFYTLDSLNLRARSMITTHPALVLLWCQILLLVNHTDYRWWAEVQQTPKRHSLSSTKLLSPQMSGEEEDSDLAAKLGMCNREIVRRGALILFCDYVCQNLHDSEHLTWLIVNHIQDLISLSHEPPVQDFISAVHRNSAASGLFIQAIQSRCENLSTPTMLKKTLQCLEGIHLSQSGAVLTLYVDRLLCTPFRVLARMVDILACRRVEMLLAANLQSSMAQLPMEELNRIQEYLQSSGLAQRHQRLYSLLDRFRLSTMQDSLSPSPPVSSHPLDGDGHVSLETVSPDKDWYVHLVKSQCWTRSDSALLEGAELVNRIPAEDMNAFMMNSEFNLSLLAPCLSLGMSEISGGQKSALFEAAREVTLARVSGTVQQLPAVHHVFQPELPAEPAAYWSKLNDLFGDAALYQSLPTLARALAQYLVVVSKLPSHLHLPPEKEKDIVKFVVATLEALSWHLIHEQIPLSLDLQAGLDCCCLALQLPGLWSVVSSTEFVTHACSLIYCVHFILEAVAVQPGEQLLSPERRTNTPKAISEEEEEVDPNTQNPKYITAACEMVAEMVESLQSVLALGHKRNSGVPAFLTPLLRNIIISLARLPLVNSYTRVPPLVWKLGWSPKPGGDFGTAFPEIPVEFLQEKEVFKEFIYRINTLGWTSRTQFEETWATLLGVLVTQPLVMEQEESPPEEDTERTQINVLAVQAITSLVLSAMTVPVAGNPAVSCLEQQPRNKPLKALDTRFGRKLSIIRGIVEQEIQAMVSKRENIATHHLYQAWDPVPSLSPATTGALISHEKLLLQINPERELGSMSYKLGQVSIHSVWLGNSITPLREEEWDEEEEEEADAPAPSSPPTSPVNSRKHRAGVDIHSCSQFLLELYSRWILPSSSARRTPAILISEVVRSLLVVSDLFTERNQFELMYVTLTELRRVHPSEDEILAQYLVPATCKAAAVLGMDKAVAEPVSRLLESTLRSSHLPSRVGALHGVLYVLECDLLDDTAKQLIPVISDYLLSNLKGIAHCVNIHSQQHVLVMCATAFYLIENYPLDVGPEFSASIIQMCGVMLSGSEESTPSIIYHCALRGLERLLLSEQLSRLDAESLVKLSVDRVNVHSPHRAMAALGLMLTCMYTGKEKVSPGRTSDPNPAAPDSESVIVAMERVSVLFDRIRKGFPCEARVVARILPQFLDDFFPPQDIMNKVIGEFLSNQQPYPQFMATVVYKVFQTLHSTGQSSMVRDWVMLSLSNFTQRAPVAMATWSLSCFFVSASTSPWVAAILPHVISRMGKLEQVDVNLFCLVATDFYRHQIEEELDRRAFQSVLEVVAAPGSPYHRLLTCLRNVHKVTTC
Starred values were filed as active, the others as inactive; i = inactive; . = not tested or not shown; ! = not confirmed by another sample. A selection: hits, their analogues and other compounds. The true share with any hit is near 3.6%. Cut-off read from the data, not from the text of the source: active = inhibition above about 50%; inactive = the rest.

SMILES	Pf apPOL inh	mHTT CaM bind
CC(C)(C)c1ccc(/C=C2\C(=O)Nc3ccc(Br)cc32)cc1	-6.8	90.0*
CCc1ccc(S(=O)(=O)N2CCC(CN3CCCCC3)CC2)cc1	-0.4	-7.7
O=C(O)COc1ccc2c(c1)OC(=Cc1ccc(Cl)c(Cl)c1)C2=O	62.9*	-4.9
COc1c(S(=O)(=O)n2nnc3ccccc32)ccc(Cl)c1Cl	-7.0	87.0*!
CCCNC(=O)c1c2c(nc3c(C)cccc13)CCC2	-3.0	-3.6
NC(=O)c1cc2cc([N+](=O)[O-])ccc2oc1=NCc1ccccc1	-8.0	4.0
O=C(Nc1nc(-c2ccccc2)cs1)c1ccncc1	-13.1	8.3
CCn1cc2c3c(cccc31)CN(C(C)=O)CC2	-2.9	4.7
O=C1CC(NCc2ccco2)C(=O)N1c1ccc(OC(F)(F)Cl)cc1 (centres undefined)	-4.9	2.0
Nc1ncnc(N2CCN(C(c3ccccc3)c3ccccc3)CC2)c1[N+](=O)[O-]	-4.3	21.1
O=C1CC(c2ccc3c(c2)OCO3)CC2=C1C(c1ccc(C(F)(F)F)cc1)Nc1ccccc1N2 (centres undefined)	2.0	62.0*
N#C/C(=C\Nc1ccc(I)cc1)c1nc(-c2ccc3c(c2)OCO3)cs1	-2.1	-6.3
Cc1cccc(N2CCN(C(=O)c3ccc(Cl)cc3)CC2)c1C	-8.6	-5.3
Cc1ccnc(NC(c2cccc([N+](=O)[O-])c2)c2ccc3cccnc3c2O)c1 (centres undefined)	-0.7	100.0*
COc1ccc(N(CC(=O)Nc2ccc(Oc3ccccc3)cc2)S(C)(=O)=O)cc1OC	-7.8	51.8*
CCCNC(=O)N1CCCC1c1nc(-c2ccccc2OC)no1 (centres undefined)	0.3	-8.1
CSc1cccc(NC(=O)N2CCC3(CC2)Nc2ccccc2-n2cccc23)c1	-5.2	84.2*
CC(C)(C)C1CC=C2C(C#N)=C(N)C(C#N)(C#N)C(c3c[nH]c4ccccc34)C2C1 (centres undefined)	23.8	98.0*
Cc1ccc2c(c1)N(S(=O)(=O)c1ccc3[nH]c4c(c3c1)CCCC4)CCO2	-0.3	42.1
CCc1ccc(CCNC(=O)O[C@@H]2C[C@H]3C[C@@H]2[C@H]2CCCCN2[C@H]3C)cc1	-13.9	14.3
Cc1nc(-c2ccccc2)sc1C(=O)N1CCC(C(C)C(=O)NC2CCCC2)CC1 (centres undefined)	-0.9	100.1*
COc1ccc(C(=O)N2CCCCCC2)cc1OC	-12.3	-29.1
O=C1/C(=C/c2ccsc2)CS/C1=C\c1ccsc1	-6.2	63.0*
COC(=O)C(C#N)=C(C#N)c1ccc(Br)o1	76.5*	.
COc1ccc(OC)c(CN2CCc3nc(N4CCN(c5ncccn5)CC4)ncc3C2)c1	-0.2	98.9*
SMILES	Pf apPOL inh	mHTT CaM bind
COc1cccc(C2CC(c3ccc(F)cc3)=NC3(CCN(C(C)C)CC3)N2)c1O (centres undefined)	-4.7	16.1
COc1ccc(OC)c(CNc2ccc(F)c(Cl)c2)c1	-1.3	30.0
Cc1cccc(Cn2c(CN3CCC(C(=O)NCc4ccco4)CC3)cc3ccccc32)c1	1.1	35.9
CC1(C)OCC2(CO1)CN(C(=O)C1CC=CCC1)C2 (centres undefined)	-9.3	-2.5
CCOc1cc([N+](=O)[O-])cc(C=Nc2ccc3ncccc3c2)c1O	-1.9	32.0
CCN(CCNC(=O)CN1N=C(c2ccc(Cl)cc2)CCC1=O)c1ccccc1	-10.0	65.0*
COc1ccc(-c2nc3s/c(=C\c4ccc(-c5ccccc5[N+](=O)[O-])o4)c(=O)n3n2)cc1	-9.0	13.0
COc1cc(Sc2ccccc2[N+](=O)[O-])ccc1N	1.3	54.8*
N#CC1=C(N)SC(N)=C(C#N)C1c1ccc(Cl)c(Cl)c1	-1.6	97.6*
O=C(Cn1ccc2ccccc2c1=O)N1CCN(c2cccc(C(F)(F)F)c2)CC1	-4.4	1.0
N#Cc1ccc(Oc2ccc(N)cc2)cc1	-4.2	0.3
N#COc1ccc(Nc2ccc(OC#N)cc2)cc1	5.3	95.1*
COc1cc(/C=C2/SC(=N)NC2=O)cc(Br)c1OCc1ccccc1	-5.3	68.0*
CC(C)c1nc(CN(C)Cc2ccccc2)cc(=O)[nH]1	-1.9	-6.1
Cc1ccc(C(=O)N2CCC(CC(=O)NC3CCCCC3)CC2)cc1	-1.3	-1.5
CCN1CCN(c2ncc3c(n2)CCN(Cc2cc(F)cc(F)c2)C3)CC1	-1.9	22.6
OCCC1CNCCN1CC1CCCCC1 (centres undefined)	.	-4.1
Cc1ccc(CNC(=O)C2CCc3nc(N4CCOCC4)ncc3C2)cc1C (centres undefined)	-3.4	-5.7
Cc1ccc(/C=C2\SC(N3CC(C)OC(C)C3)=NC2=O)o1 (centres undefined)	-1.0	3.0
Cc1cc(C)nc(SCC(O)COCc2ccc(Cl)cc2)n1 (centres undefined)	-4.3	-0.1
O=C1C2N=NN(c3ccccc3)C2C(=O)N1c1ccccc1 (centres undefined)	-0.9	-12.3
Clc1cc(Cl)cc(N/N=C/c2ccccn2)c1	.	i
O=C1NC2(CCN(Cc3ccc(Cl)cc3)CC2)N=C1c1ccccc1	-3.0	55.5*
O=C1c2ccccc2C(=O)c2c1oc1c3c(ccc21)OCN(C1CCCCC1)C3	26.9	83.9*
COc1cccc(C2=NN3C(C2)c2cccc(OC)c2OC32CCCCC2)c1 (centres undefined)	-14.2	52.0*
SMILES	Pf apPOL inh	mHTT CaM bind
CCN(CC)CCC(=O)c1ccc(OC)c(OC)c1	-21.2	-0.8
O=C(c1c(F)cccc1F)N1CCN(c2ccc(Cl)c(Cl)c2)CC1	3.0	18.6
O=C(NCCCN1CCCC1)C1CCCN(c2ncc(-c3ccccc3)cn2)C1 (centres undefined)	-2.9	41.0
O=C1CCCC2=C1C(c1cccc(O)c1)n1nc(-c3ccccc3Cl)nc1N2 (centres undefined)	-1.4	15.9
CSc1snc(OC(C)C)c1C#N	.	-10.6
O=C(Nc1nccs1)c1ccc2c(c1)OCO2	-10.8	-4.3
CC(C)NC(=O)c1ccc(OCC2CCN(C(=O)c3ccc(F)cc3)CC2)cc1	-2.7	4.3
O=C1Nc2ccc(F)cc2/C1=C/c1ccccc1F	-7.0	21.0
O=C(Nc1nc(-c2ccccn2)cs1)C1CCN(S(=O)(=O)c2cccs2)CC1	-4.7	-0.9
CC1CN(C(=O)CCc2ccccc2)CC1c1nc(-c2ccncc2)no1 (centres undefined)	2.3	10.5
OCCNCCOc1ccc(Cl)cc1	76.9*	-5.9
COc1ccccc1/C=C1\C(=O)Nc2ccc(F)cc21	2.1	30.0
OCCNCC(O)Cn1c2ccccc2c2ccccc21 (centres undefined)	-4.5	1.9
COc1ccc(CN2COc3cc(C)c(Cl)c(C)c3C2)cc1	-1.8	2.0
CCOc1ccc(Br)cc1C=C1SC(=S)N(CCc2ccc(OC)c(OC)c2)C1=O	-0.6	.
Clc1ccccc1CN1CCc2c([nH]c3ccccc23)C1	-0.9	94.9*
CC1CCCCN1S(=O)(=O)c1ccc(F)c(C(=O)Nc2ccc(F)c(F)c2)c1 (centres undefined)	-1.3	-5.0
COc1cc(/C=C2\C(=O)NN(c3cccc(Br)c3)C2=O)cc(Cl)c1OC(C)C	-4.4	84.0*
c1ccc(C2C3=C(CCCC3)Nc3ncnn32)cc1 (centres undefined)	96.3*	7.0
COc1ccc(-c2csc(Nc3ccc(NC(C)=O)cc3)n2)cc1	-0.3	59.9*
O=C1c2ccccc2C(=O)N1Cn1cc(-c2cccc(C(F)(F)F)c2)nn1	2.2	-2.6
Cc1cccc(N2CCN(C(=O)c3c(C)sc4ccn(C)c(=O)c34)CC2)c1	2.0	36.5

Screening data (PubChem)
